# The full ranking holds about 18,000 sequences; the median of “log2 normalized intensity” is about 0.36, and the highest 2% start at about 7.3. The list comes from a sample in which the highest values are over-represented; it also holds similar and randomly drawn sequences.
# Molecular target: T1, HNF4alpha8 (COS-7 nuclear extract) (Homo sapiens, UniProt P41235-5 1-452)
# T1 sequence: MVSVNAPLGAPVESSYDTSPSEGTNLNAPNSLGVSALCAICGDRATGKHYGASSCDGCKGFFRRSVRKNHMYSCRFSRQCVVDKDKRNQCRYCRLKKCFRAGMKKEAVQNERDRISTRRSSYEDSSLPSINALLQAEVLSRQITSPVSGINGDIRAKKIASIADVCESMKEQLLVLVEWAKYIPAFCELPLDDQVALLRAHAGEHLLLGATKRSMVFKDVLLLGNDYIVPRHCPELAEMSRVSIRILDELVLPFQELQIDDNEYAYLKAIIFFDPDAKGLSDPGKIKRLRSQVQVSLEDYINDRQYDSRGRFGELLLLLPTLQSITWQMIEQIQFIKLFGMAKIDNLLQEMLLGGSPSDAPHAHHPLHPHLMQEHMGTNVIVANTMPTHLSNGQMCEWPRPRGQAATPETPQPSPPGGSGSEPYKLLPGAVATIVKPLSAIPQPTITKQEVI
# Test: protein-binding microarray; COS-7 nuclear extract on double-stranded Agilent 4x180k PBM; binding buffer, salt, pH and temperature not given in the material; high values mean tight binding
# Details: chain copies: 2; label: 3' end of strand 1 on the slide; dsDNA, one strand shown
# In short: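 The binding signal is Agilent software's gProcessedSignal after background correction and normalization. Arrays were a custom Agilent SurePrint G3 4x180k design of double-stranded ~60-nt oligonucleotides with ~44,000 test sequences in quadruplicate, probed with nuclear extracts of COS-7 cells transiently expressing a human HNF4α isoform. Scans were made at 2-µm resolution on an Agilent G2565CA scanner.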
row,Sequence,binding signal [log2 normalized intensity]
1,AAAGTTCTGCTGAGTATCCAAAGGTCAGTGGCCTAGGGAGATTAGAGTATCGGTCGA,6.24
2,AAGAAGAGCTCAGTCACAGCAGTGGACTTTGCCTAGGGAGATTAGAGTATCGGTCGA,7.41
3,GTAATGACATGCAGTATGGGGACTTTGGACGCCTAGGGAGATTAGAGTATCGGTCGA,7.1
4,GTTACCTTGGGGTCAAAGTACATCCCCTAAGCCTAGGGAGATTAGAGTATCGGTCGA,7.38
5,CCCAGTATGAGCGGCGCTGACCCCGGGAGCGCCTAGGGAGATTAGAGTATCGGTCGA,3.67
6,AGATCATCCTGCAGTTCCTGATCTTTGACCGCCTAGGGAGATTAGAGTATCGGTCGA,7.84
7,GGGCCCTGACCTCAAGTGACCTTTGACCTCGCCTAGGGAGATTAGAGTATCGGTCGA,12
8,AAAATATGGACTTTGGAATTAAGAAAAGCTGCCTAGGGAGATTAGAGTATCGGTCGA,5.77
9,TTACCGGTGTGACTTTGGTTGGATTTCTTGGCCTAGGGAGATTAGAGTATCGGTCGA,1.56
10,ACCATTAACCCTACAGTCCTGCCACATCCCGCCTAGGGAGATTAGAGTATCGGTCGA,-0.385
11,CACAGCTCGACCTTTGACCTTCGGCTTCCCGCCTAGGGAGATTAGAGTATCGGTCGA,9.06
12,CCTCTTGCGTGTTATCTATGGAACATGGACGCCTAGGGAGATTAGAGTATCGGTCGA,2.5
13,TTAGGGAGGGGCCAGGACAAAGGTCCTGTGGCCTAGGGAGATTAGAGTATCGGTCGA,2.51
14,TTATCTTGATGGTTAAAGTCCAATCTTCTGGCCTAGGGAGATTAGAGTATCGGTCGA,4.82
15,GAGATAAGTCACCTTATCAAGTCCGAACTCGCCTAGGGAGATTAGAGTATCGGTCGA,1.35
16,GGATGCCCTTTGACCTCTGCTTCCTGCTACGCCTAGGGAGATTAGAGTATCGGTCGA,6.5
17,TGGGGTATCAGGTGGTGATGGTGGGAGGGAGCCTAGGGAGATTAGAGTATCGGTCGA,-0.797
18,CATCATAAACCCGATCCTTACTATTAGGTCGCCTAGGGAGATTAGAGTATCGGTCGA,1
19,ATTTGGACTTTTACTCTTAGAGATAATGGGGCCTAGGGAGATTAGAGTATCGGTCGA,2.47
20,CTGGTTGGAATTCCAGTGTTCACATCTGATGCCTAGGGAGATTAGAGTATCGGTCGA,1.09
21,GAACAGCAAGACTTTGGCCCTGCAGACTTTGCCTAGGGAGATTAGAGTATCGGTCGA,3.02
22,CACTGGGCTGATGACCTTTGACTGAGATGGGCCTAGGGAGATTAGAGTATCGGTCGA,5.81

row,Sequence,binding signal [log2 normalized intensity]
1,TTCACAGAGCAAGGGTCCAGATTAGAGCACGCCTAGGGAGATTAGAGTATCGGTCGA,2.52
2,CTGAAGAATTTGGACTTTGCACTAAAAGCCGCCTAGGGAGATTAGAGTATCGGTCGA,7.57
3,CACCTTCTTTCTCCCAGAGGTCGATCTGATGCCTAGGGAGATTAGAGTATCGGTCGA,2.25
4,TCCAGATCAAGGATTTTTTCTTGGACTTTGGCCTAGGGAGATTAGAGTATCGGTCGA,5.67
5,TGCAGCAAAACTTTAGGACTTTGAACCTTGGCCTAGGGAGATTAGAGTATCGGTCGA,9.2
6,ACTTTGACCTTGGCACTGAAGAATGTCTAAGCCTAGGGAGATTAGAGTATCGGTCGA,2.09
7,AACACCAGCAACCGCCTACCTTTGGACTTCGCCTAGGGAGATTAGAGTATCGGTCGA,6.25
8,TGTCAGGAACAACTTCGGGAATCTGACCTTGCCTAGGGAGATTAGAGTATCGGTCGA,4.3
9,GCTATCTTATCTTTGACCTTACCAGCCCACGCCTAGGGAGATTAGAGTATCGGTCGA,2.94
10,CTGCAGTGTGACCTTTGCCTTCTTGACATCGCCTAGGGAGATTAGAGTATCGGTCGA,6.8
11,ATCCCGTGGACTTTGCCTGCCCATCCCGTGGCCTAGGGAGATTAGAGTATCGGTCGA,4.23
12,ACTGATCTCTGGCTTGATCCCTGAACTTTGGCCTAGGGAGATTAGAGTATCGGTCGA,4.37
13,TCTTCTTCTGGGGACTTCGGTCTTTTTTCTGCCTAGGGAGATTAGAGTATCGGTCGA,2.67
14,GAATCTACAGAATTCTCATGGAGGACTTTGGCCTAGGGAGATTAGAGTATCGGTCGA,3.31
15,GACCTTTGAACACCACAAGTTTGAACTGCAGCCTAGGGAGATTAGAGTATCGGTCGA,5.65
16,TCAATGGCCCCAGTGCACGTGCATGAGGCCGCCTAGGGAGATTAGAGTATCGGTCGA,-0.475
17,ACCCTCTCTGGATGCAGGTCGCCGGGAAAAGCCTAGGGAGATTAGAGTATCGGTCGA,0.74
18,ACCCACCCACCTATGTCCTTATCCTCATTGGCCTAGGGAGATTAGAGTATCGGTCGA,0.831
19,GTGGTCCTAAAATTGACCTTTGATCACTCAGCCTAGGGAGATTAGAGTATCGGTCGA,10.2
20,AGTCAATCCCGTGGACTTTGCCTGCCCATCGCCTAGGGAGATTAGAGTATCGGTCGA,5.08
21,GTGGTCCTAAGACTGACCTTTGATCATTTGGCCTAGGGAGATTAGAGTATCGGTCGA,9.52
22,TCTAACATTTTTGACCTTCAGCATCTTCAAGCCTAGGGAGATTAGAGTATCGGTCGA,3.81

row,Sequence,binding signal [log2 normalized intensity]
1,TATTCCTTGTCCTTGACCCTTCCTCCCATTGCCTAGGGAGATTAGAGTATCGGTCGA,4.01
2,TTGCCATGACCTTTGAAGCCCAGAACACTCGCCTAGGGAGATTAGAGTATCGGTCGA,4.51
3,CTGTTTCTTTGTGTGTCAACAGAGTGCTTAGCCTAGGGAGATTAGAGTATCGGTCGA,1.48
4,GTCCCAGGGCAAAGGTCACCAGCTAAGCTGGCCTAGGGAGATTAGAGTATCGGTCGA,6.21
5,GTGGGAGAGCAAGGGTCAAGGGTCATTTGTGCCTAGGGAGATTAGAGTATCGGTCGA,7.65
6,AACTACAGTTGACCTTTGAACACCACAAGTGCCTAGGGAGATTAGAGTATCGGTCGA,8.13
7,TTCCGCGGACGTGTTCCCACAGTGCCCTCTGCCTAGGGAGATTAGAGTATCGGTCGA,3.77
8,GATGTTCTACACTGCTTACCCTGCAGTGTGGCCTAGGGAGATTAGAGTATCGGTCGA,-0.757
9,CCTAAGCCTTATTATCTGCTTTTATGACCTGCCTAGGGAGATTAGAGTATCGGTCGA,3.51
10,TGCTGGAGATGAGGCTCAGACCTGACCTTTGCCTAGGGAGATTAGAGTATCGGTCGA,7.17
11,AGCCCCAACCCACTGTTGCCCCTTCCAAAGGCCTAGGGAGATTAGAGTATCGGTCGA,4.73
12,TTAATACTTTGGAACTCAGTTAATGTACAGGCCTAGGGAGATTAGAGTATCGGTCGA,1.59
13,TGGGGTCTCGCTGCTTCGGCCTTTGACCTCGCCTAGGGAGATTAGAGTATCGGTCGA,8.46
14,TGGACTTTGGTCCTGGTCAGACTTGCCACGGCCTAGGGAGATTAGAGTATCGGTCGA,5.42
15,CCTCCAGCTCTTTTGAACCCAAGGCCAAACGCCTAGGGAGATTAGAGTATCGGTCGA,2.07
16,TCTTTTCTAAGACATAACACAGGTGACCTTGCCTAGGGAGATTAGAGTATCGGTCGA,4.48
17,CTTACGGCCCTGTGGTGTTCGCTAAGATGTGCCTAGGGAGATTAGAGTATCGGTCGA,0.705
18,CTAGCCCCGCCCAGATGTCTGGCTAAGACCGCCTAGGGAGATTAGAGTATCGGTCGA,3.43
19,TTGATATTTATCAAGATGAACTTTGACCCAGCCTAGGGAGATTAGAGTATCGGTCGA,11.2
20,AGAACCTGCCCATGACCTTTGGACTGTGACGCCTAGGGAGATTAGAGTATCGGTCGA,10.2
21,TGGCATCCCTGTGGTATTTGCTCTGTCATCGCCTAGGGAGATTAGAGTATCGGTCGA,1.39
22,GTGACTACCTGGTTAAAAGGACAACCTTCGGCCTAGGGAGATTAGAGTATCGGTCGA,-0.397

row,Sequence,binding signal [log2 normalized intensity]
1,TCCTATTCGGTGCTGACCTTTGTTCACATTGCCTAGGGAGATTAGAGTATCGGTCGA,6.64
2,TTATCTTACATGCCTTATCTGGTTCAAAGGGCCTAGGGAGATTAGAGTATCGGTCGA,3.33
3,GAGATGAGGCTCAGACCTGACCTTTGGATTGCCTAGGGAGATTAGAGTATCGGTCGA,8.85
4,CCAATTCACAGAACTCCCTAAGTGGCCTCAGCCTAGGGAGATTAGAGTATCGGTCGA,0.0537
5,GGACTTTGGGCTGTGTTTTGCCCCTGCAGAGCCTAGGGAGATTAGAGTATCGGTCGA,4.12
6,AGTGCCATGTAATCAAACTGAACTTTGAAAGCCTAGGGAGATTAGAGTATCGGTCGA,4.48
7,AACCCCTTTTCAATTCCTTATCTCGTTCTGGCCTAGGGAGATTAGAGTATCGGTCGA,0.721
8,CATGTGGTCCTAAGACTAACCTTTGACCATGCCTAGGGAGATTAGAGTATCGGTCGA,8.37
9,GGAGGTGACCTTTGGTTGTCCTTACTGCTAGCCTAGGGAGATTAGAGTATCGGTCGA,4.22
10,ACCACTTTGAAATAGTGACCTCTGCTGGCCGCCTAGGGAGATTAGAGTATCGGTCGA,3.43
11,AGACATCGACCTTTGTGGGCTTCAGACATTGCCTAGGGAGATTAGAGTATCGGTCGA,2.32
12,GGAGGGAACAGCAAGACTTTGGCCCTGCAGGCCTAGGGAGATTAGAGTATCGGTCGA,0.278
13,TGGTGCTATGTCCCTGACTGTGTGGCTTGCGCCTAGGGAGATTAGAGTATCGGTCGA,0.908
14,TCACTGTAACCTTTGCCCCCCAAGTTGAAGGCCTAGGGAGATTAGAGTATCGGTCGA,7.68
15,TGGCACTGAAGAATGTCTAAATCTGAAGGAGCCTAGGGAGATTAGAGTATCGGTCGA,-0.983
16,ATCTGTATCAGCCTGTGACAAAGTCCATCTGCCTAGGGAGATTAGAGTATCGGTCGA,5.65
17,TAGGGAAAATAGTGACCCTGTCTCTCAGTCGCCTAGGGAGATTAGAGTATCGGTCGA,1.62
18,AGATAGCATTCCAAGAGAGCAAAGTGCTTTGCCTAGGGAGATTAGAGTATCGGTCGA,1.21
19,TGATCTTTGAAACATAACAGCAACAACACAGCCTAGGGAGATTAGAGTATCGGTCGA,0.241

# — publication PMC10726135, “HNF4α isoforms regulate the circadian balance between carbohydrate and lipid metabolism in the liver”
